Values joined by “and” are separate entries in the source; they are usually repeats but may differ in a detail not shown here. Equal values may be shown once. More than one record can exist for a structure, and the calls need not agree. Active and inactive are the calls of the source. Rule for the calls: active = hit-call score of the fitted dose curve at least 0.9, where 1 is the maximum; inactive = score below 0.9.
Experiments:
[1] = BSK_CASM3C_SRB: Viability Assessment in the BioMAP Diversity Plus: CASM3C Assay (AID 2283050); details: primary human coronary artery smooth muscle cells;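 note: total protein by SRB staining as cytotoxicity measure in parallel cultures; cells exposed to compound for 24 h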
[2] = read-out: Thrombomodulin, THBD (gene 7056); experiment: BSK_CASM3C_Thrombomodulin: BioMAP Diversity Plus: CASM3C Assay for Thrombomodulin Biomarker Activity (AID 2283051); details: primary human coronary artery smooth muscle cells; actives raise or lower the signal;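 note: thrombomodulin protein level measured by ELISA 24 h after dosing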
[3] = read-out: Tissue Factor, F3 (gene 2152); experiment: BSK_CASM3C_TissueFactor: BioMAP Diversity Plus: CASM3C Assay for Tissue Factor Biomarker Activity (AID 2283052); details: primary human coronary artery smooth muscle cells; actives raise or lower the signal;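 note: cell surface tissue factor protein level read by ELISA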
[4] = read-out: Interferon-gamma inducible Protein 10 (IP10), CXCL10 (gene 3627); experiment: BSK_hDFCGF_IP10: BioMAP Diversity Plus: hDFCGF Assay for Interferon-gamma inducible Protein 10 (IP10) Biomarker Activity (AID 2283053); details: primary human foreskin fibroblasts; actives raise or lower the signal
Procedure, shortened: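 ELISA read-out of IP-10 (CXCL10) from primary human skin fibroblasts, 24 h after compound addition. Gain or loss of signal versus DMSO baseline, bidirectional curve fitting.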

[5] = read-out: Urokinase-type plasminogen activator receptor (uPAR), PLAUR (gene 5329); experiment: BSK_CASM3C_uPAR: BioMAP Diversity Plus: CASM3C Assay for Urokinase-type plasminogen activator receptor (uPAR) Biomarker Activity (AID 2283054); details: primary human coronary artery smooth muscle cells; actives raise or lower the signal;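 note: cell-surface uPAR protein level quantified by ELISA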
[6] = read-out: Vascular cell adhesion molecule 1 (VCAM1), VCAM1 (gene 7412); experiment: BSK_CASM3C_VCAM1: BioMAP Diversity Plus: CASM3C Assay for Vascular cell adhesion molecule 1 (VCAM1) Biomarker Activity (AID 2283055); details: primary human coronary artery smooth muscle cells; actives raise or lower the signal;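 note: VCAM-1 protein level quantified by ELISA on the cells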
[7] = read-out: Collagen III, COL3A1 (gene 1281); experiment: BSK_hDFCGF_CollagenIII: BioMAP Diversity Plus: hDFCGF Assay for Collagen III Biomarker Activity (AID 2283056); details: primary human foreskin fibroblasts; actives raise or lower the signal
Procedure, shortened: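 ELISA readout of Collagen III in human dermal (foreskin) fibroblasts, taken 24 h post-treatment. Gain or loss relative to DMSO vehicle fitted in both directions.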

[8] = read-out: Epidermal growth factor receptor (EGFR), EGFR (gene 1956); experiment: BSK_hDFCGF_EGFR: BioMAP Diversity Plus: hDFCGF Assay for Epidermal growth factor receptor (EGFR) Biomarker Activity (AID 2283057); details: primary human foreskin fibroblasts; actives raise or lower the signal
Procedure, shortened: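 ELISA readout of EGFR on human dermal fibroblasts (primary foreskin cells), 24 h post-dosing; bidirectional curve fit vs DMSO baseline, gain or loss of signal scored.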

[9] = read-out: Interleukin-8 (IL8), CXCL8 (gene 3576); experiment: BSK_hDFCGF_IL8: BioMAP Diversity Plus: hDFCGF Assay for Interleukin-8 (IL8) Biomarker Activity (AID 2283058); details: primary human foreskin fibroblasts; actives raise or lower the signal
Procedure, shortened: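 IL-8 levels read by ELISA at 24 hours after dosing human skin fibroblast cultures. Parallel SRB staining assessed overt cytotoxicity, and gain or loss of signal was fitted against DMSO control.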

[10] = BSK_hDFCGF_Proliferation: Cell Proliferation Assessment in the BioMAP Diversity Plus: hDFCGF Assay (AID 2283059); details: primary human foreskin fibroblasts;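 note: curves fitted for both rise and fall of signal versus DMSO baseline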
Procedure, shortened: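 Sub-confluent human foreskin fibroblast cultures receive test chemical […]. Relative cell number is quantified by sulforhodamine B staining (0.1%, after 10% TCA fixation) at 560 nm, with bidirectional fitting referenced to DMSO.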

Measured: AC50

CC(c1cc(C(C)(C)C)cc(C(C)(C)C)c1O)c1cc(C(C)(C)C)cc(C(C)(C)C)c1O
inactive: all assays above

Cc1c(O)cccc1O
inactive: all assays above

C=CC(=O)NC(C)(C)C
inactive: all assays above

COc1ccc(C(=O)c2ccccc2)c(O)c1
active: [3] 20 µM
not listed: [4]
inactive: all other assays above

CC(C)[N+](C)(CCOC(=O)C1c2ccccc2Oc2ccccc21)C(C)C
active: [10] 0.471 µM
inactive: all other assays above

Oc1c(Cl)cc(Cl)c(Cl)c1Cl
active: [4] 31.1 µM | [6] 3.97 µM | [7] 10.4 µM | [10] 27.7 µM
inactive: all other assays above

C=CC(=O)NCOCCCC
not listed: [4]
inactive: all other assays above

CC/C=C\CCOC(=O)c1ccccc1O
active: [1] 34.5 µM | [3] 20 µM | [4] 13.7 µM | [5] 36.3 µM | [6] 32.1 µM | [7] 11.8 µM | [10] 10 µM
inactive: [2] | [8] | [9]

c1ccc(Nc2cccc3ccccc23)cc1
active: [1] 31.3 µM | [2] 10.1 µM and 7.36 µM | [3] 2.1 µM | [4] 30.3 µM and 34.6 µM | [5] 10.5 µM | [6] 7.35 µM | [7] 17.3 µM and 13.9 µM | [8] 32.5 µM | [9] 35.1 µM and 36.6 µM | [10] 9.99 µM and 12.2 µM
inactive: [1] | [3] | [5] | [6] | [8]

CC=C(C)C=CC=C(C)C
active: [3] 3.97 µM | [6] 16.8 µM | [10] 15.7 µM
inactive: all other assays above

CC/C=C\C/C=C\C/C=C\CCCCCCCC(=O)OC
active: [1] 15.2 µM | [2] 36.2 µM | [3] 13.9 µM | [5] 29.7 µM | [6] 14.8 µM | [7] 5.53 µM | [9] 20 µM | [10] 1.68 µM
inactive: [8]

COC(OC)(C(=O)c1ccccc1)c1ccccc1
not listed: [4]
inactive: all other assays above

CCCCCCCO
not listed: [4]
inactive: all other assays above

Cc1ccc([N+](=O)[O-])cc1N
inactive: all assays above

Oc1ccccc1Cc1ccccc1O
inactive: [1] | [2] | [3] | [4] | [5] | [6] | [7] | [8] | [9]
active: [6] 0.239 µM | [10] 28.1 µM and 27 µM

C=C(C)C(=O)OCCCCCCCCCCCC
active: [10] 11.7 µM
inactive: all other assays above

O=C1CCCCCCCCCCC1
inactive: all assays above

C[N+](C)(C)CCCNS(=O)(=O)C(F)(F)C(F)(F)C(F)(F)C(F)(F)C(F)(F)C(F)(F)C(F)(F)C(F)(F)F
active: [2] 30 µM | [4] 48.5 µM and 48.9 µM | [7] 11.4 µM and 5.3 µM | [9] 49.3 µM and 45.2 µM | [10] 1.44 µM and 220 nM
inactive: [1] | [2] | [3] | [5] | [6] | [8]

Nc1cccc(N)n1
inactive: all assays above

Nc1nc(N)nc(-c2ccccc2)n1
active: [3] 0.0609 µM | [6] 0.268 µM
inactive: [1] | [2] | [3] | [5] | [6] | [7] | [8] | [9] | [10]

O=C(Oc1ccccc1)c1ccccc1C(=O)Oc1ccccc1
active: [7] 11.5 µM | [10] 24 µM
not listed: [4]
inactive: all other assays above

CCOC(=O)C1=NOC(c2ccccc2)(c2ccccc2)C1
active: [6] 20 µM
not listed: [4]
inactive: all other assays above

COc1ccc(C(=O)/C(Br)=C\C(=O)O)cc1
active: [1] 23.8 µM and 28.8 µM | [3] 4.22 µM and 11.4 µM | [5] 13.4 µM and 30.6 µM | [6] 12 µM and 20 µM | [7] 13.6 µM | [8] 29.1 µM | [9] 38.9 µM | [10] 29.4 µM and 20 µM
inactive: [2] | [7] | [8] | [9]

CCc1cccc(C)c1N(C(=O)CS(=O)(=O)O)C(C)COC (configuration not stated)
inactive: all assays above

CC(C)c1cccc(C(C)C)c1N
inactive: all assays above

Nc1ccc(C(=O)O)cc1
inactive: all assays above

Clc1cc(Cl)c(Cl)c(Cl)c1Cl
inactive: all assays above

C=CCCCCCCCCC=O
not listed: [4]
inactive: all other assays above

CCCCCCCCC(CO)CCCCCC (configuration not stated)
active: [7] 4.17 µM | [10] 4.06 µM
inactive: all other assays above

CC1=CC=C(C(C)C)CC1
not listed: [4]
inactive: all other assays above

CCCCCCOC(=O)CCCCC(=O)OCCCCCC
not listed: [4]
inactive: all other assays above

O=C1CCCCCCCCCCCN1
not listed: [4]
inactive: all other assays above

CCCCC1C(=O)N(c2ccccc2)N(c2ccccc2)C1=O
not listed: [4]
inactive: all other assays above

C=CC(=O)OCCCCCCCC(C)C
active: [6] 20 µM | [10] 9.62 µM
not listed: [4]
inactive: all other assays above

C=CC(=O)OCCCCCCOC(=O)C=C
active: [1] 20 µM | [3] 1.43 µM | [5] 29.4 µM | [6] 10.8 µM | [7] 7.72 µM | [9] 20 µM | [10] 1.72 µM
inactive: [2] | [8]

CC=C(C)C(C)=O
active: [2] 3.97 µM | [7] 3.97 µM | [10] 20 µM
not listed: [4]
inactive: all other assays above

C=CC(=O)OCC(C)OCC(C)OCC(C)OC(=O)C=C (configuration not stated)
inactive: [2]
active: [1] 20 µM | [3] 2.28 µM | [5] 8.9 µM | [6] 15.3 µM | [7] 35.7 µM | [8] 33.4 µM | [9] 33.1 µM | [10] 6.25 µM

CCCCCCCCCCCC(=O)N(C)CC(=O)O
active: [7] 8.61 µM and 24.7 µM
not listed: [4]
inactive: all other assays above

Fc1ccc(Br)cc1
not listed: [4]
inactive: all other assays above

CC(Cl)COP(=O)(OCC(C)Cl)OCC(C)Cl (configuration not stated)
not listed: [4]
inactive: all other assays above

CCOC(=O)C1=NN(c2ccc(Cl)cc2Cl)C(C)(C(=O)OCC)C1 (configuration not stated)
active: [7] 20 µM
not listed: [4]
inactive: all other assays above

CC(CCC(=O)O)(c1ccc(O)cc1)c1ccc(O)cc1
not listed: [4]
inactive: all other assays above

CC(C)C(=O)OCCc1ccccc1
not listed: [4]
inactive: all other assays above

C1CNCCN1
not listed: [4]
inactive: all other assays above

O=C(O)C(F)(F)C(F)(F)C(F)(F)C(F)(F)C(=O)O
not listed: [4]
inactive: all other assays above

c1ccc2c(c1)[nH]c1ccccc12
not listed: [4]
inactive: all other assays above

CCN1CN(CC)CN(CC)C1
not listed: [4]
inactive: all other assays above

Oc1ccc(/C=C/c2cc(O)cc(O)c2)cc1
active: [3] 7.96 µM | [10] 17.5 µM
not listed: [4]
inactive: all other assays above

O=C(Cl)c1c(Cl)c(Cl)c(C(=O)Cl)c(Cl)c1Cl
not listed: [4]
inactive: all other assays above

CCCC(C)C(=O)OCC (configuration not stated)
not listed: [4]
inactive: all other assays above

CCCCCC1=CCCC1=O
not listed: [4]
inactive: all other assays above

CCCCCCCCCCCC(C)=O
active: [1] 20 µM | [3] 0.82 µM | [5] 20 µM | [10] 24.6 µM
not listed: [4]
inactive: all other assays above

CCOC(=O)/C=C\C(=O)OCC
not listed: [4]
inactive: all other assays above

CC(C)CCCCCOC(=O)CS
not listed: [4]
inactive: all other assays above

CCNc1nc(NC(C)(C)C)nc(OC)n1
not listed: [4]
inactive: all other assays above

CCCCCCC=O
not listed: [4]
inactive: all other assays above

CCC1(C)C(=O)N(Cl)C(=O)N1Cl (configuration not stated)
not listed: [4]
inactive: all other assays above

CC1(C)CC(O)CC(C)(C)N1[O]
not listed: [4]
inactive: all other assays above

c1ccc2sc(SSN3CCOCC3)nc2c1
inactive: [2] | [7] | [9]
active: [1] 20 µM | [3] 10.6 µM | [5] 6.71 µM | [6] 4.44 µM | [8] 7.7 µM | [10] 1.41 µM

Reference: PubChem BioAssay (EPA / NIEHS)
